MLL AF4-AF9 inh = blocks AF4 peptide binding to human AF9; P42568; AlphaScreen, biotin-AF4 peptide binding to FLAG-AF9; 350,000 compounds, 0.47% hits; inhibition, % at 10 µM;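 active = every replicate reaching a set inhibition limit, whatever the replicate mean, cut at about 25% in these data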
Casp6 inh = caspase-6 (human) enzyme inhibition; P55212; purified caspase-6, Z-VEID-R110 cleavage fluorescence; inhibition, % at 12.5 µM; 350,000 compounds, 0.53% hits;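 active = mean inhibition across replicates at least about 35%, with every replicate also reaching that limit, limit read from the data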
Target sequence (P55212 24-179 limits assumed): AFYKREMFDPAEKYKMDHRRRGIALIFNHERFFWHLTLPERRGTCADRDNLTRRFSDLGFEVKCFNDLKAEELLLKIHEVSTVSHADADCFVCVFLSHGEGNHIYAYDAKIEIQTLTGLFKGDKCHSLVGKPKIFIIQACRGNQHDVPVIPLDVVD
Target sequence (P55212 194-293 limits assumed): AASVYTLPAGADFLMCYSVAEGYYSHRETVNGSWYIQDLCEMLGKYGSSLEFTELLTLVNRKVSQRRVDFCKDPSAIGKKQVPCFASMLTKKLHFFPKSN
NSD2 inh = inhibitors of human histone methyltransferase NSD2; NSD2 peptide methylation, AlphaScreen, 120 min; inhibition, % at 12.5 µM; 310,000 compounds, 0.54% hits; in the data active = inhibition above about 50%
RAD52 anneal inh = inhibitors of human RAD52 DNA annealing; P43351; recombinant RAD52 DNA annealing, FRET fluorescence; inhibition, % at 18.7 µM; 360,000 compounds, 0.46% hits; AID 651710;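 active = every replicate showing at least 50% inhibition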
Target sequence (P43351 whole entry, looked up): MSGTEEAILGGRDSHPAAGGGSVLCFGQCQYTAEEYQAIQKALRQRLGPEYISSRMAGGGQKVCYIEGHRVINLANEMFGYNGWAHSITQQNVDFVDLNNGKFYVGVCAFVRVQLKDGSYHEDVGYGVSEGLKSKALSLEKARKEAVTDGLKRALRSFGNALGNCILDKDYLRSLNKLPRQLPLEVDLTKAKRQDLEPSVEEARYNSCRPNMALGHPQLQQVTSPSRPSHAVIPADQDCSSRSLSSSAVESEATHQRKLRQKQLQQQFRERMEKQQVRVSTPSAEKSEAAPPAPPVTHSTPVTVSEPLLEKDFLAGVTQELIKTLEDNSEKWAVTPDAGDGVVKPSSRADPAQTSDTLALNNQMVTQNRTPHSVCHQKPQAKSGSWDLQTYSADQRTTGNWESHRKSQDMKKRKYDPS
Ecoli rRNA inh = inhibitors of bacterial rRNA selective over humanized ribosomes. 350,000 compounds, 1.6% hits. GFP signal change (wild-type ribosome), % (no concentration beside the values). E. coli WT GFP vs humanized-ribosome RFP mutants, fluorescence, 24 h; hits give low values; DMSO median 0, no signal -100;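 active = significant combined selectivity score with lowered wild-type GFP, culture density cut under 30%, mutant RFP and density less affected; inactive = any of these conditions unmet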
AlphaScreen art = counter-screen for NSD2 inhibitors: AlphaScreen artifacts; 1,500 compounds, 9.4% hits; AC35, µM (titrated, usually from 10 µM); AlphaScreen artifact counterscreen, preloaded methylated H4 peptide; shares compounds with NSD2 inh; call rule not given here
Of the large screens only hits and unclear results are named; the others gave an inactive call (follow-up assays come after a bar, where shown). Only some compounds are listed: those with a hit (about 2.5% of all), similar ones and a draw of the others.

O=C(O)c1cccc(-n2cccc2/C=C2/SC(=O)N(CC(=O)N3CCCC3)C2=O)c1	Casp6 inh 40, NSD2 inh 61 | AlphaScreen art inactive
CC(C)Sc1nc2c(cnn2-c2ccc(F)cc2)c(=O)[nH]1	none (no result: NSD2 inh)
Cc1ccc(-n2nc(C(=O)NCc3ccc(C)o3)c3c4ccccc4n(C)c3c2=O)cc1	NSD2 inh 53 (no result: MLL AF4-AF9 inh, Casp6 inh, RAD52 anneal inh, Ecoli rRNA inh) | AlphaScreen art inactive
O=C(Nc1cccc(C(F)(F)F)c1)c1cc(-c2ccco2)on1	NSD2 inh 92 | AlphaScreen art inactive
Cc1ccc(NC(=O)CCC(=O)OCC(F)(F)C(F)F)cc1	NSD2 inh 121 (no result: MLL AF4-AF9 inh, Casp6 inh, RAD52 anneal inh, Ecoli rRNA inh) | AlphaScreen art inactive
COCCNC(=O)c1cc2c(=O)n3cccc(C)c3nc2n1C	none (no result: NSD2 inh)
COCCOC(=O)C1=C(C)NC(C)=C(C(=O)OC(C)C)C1c1cccc([N+](=O)[O-])c1 (centres undefined)	NSD2 inh 74.6 (no result: Casp6 inh, Ecoli rRNA inh) | AlphaScreen art inactive
O=C(NNS(=O)(=O)c1ccc(F)cc1F)c1csc(-c2cccnc2)n1	NSD2 inh 54.2 (no result: Ecoli rRNA inh) | AlphaScreen art inactive
CC(C)NC(=O)N[C@@H]1CC[C@H](CCNS(=O)(=O)Cc2ccccc2)O[C@@H]1CO	none (no result: NSD2 inh)
Cc1ccc(C(O)Cn2cc([N+](=O)[O-])nc2C)cc1 (centres undefined)	none
C[C@@H]1CN([C@H](C)CO)C(=O)c2cc(NC(=O)CCCN(C)C)ccc2O[C@@H]1CN(C)Cc1ccc2c(c1)OCO2	none (no result: NSD2 inh, RAD52 anneal inh)
CC1=NOC(=O)/C1=C\c1ccc(-c2ccc(Cl)c(C(=O)O)c2)o1	NSD2 inh 84 | AlphaScreen art inactive
CC1=NOC(=O)/C1=C\c1ccc(-c2ccccc2Br)o1	NSD2 inh 69 (no result: Ecoli rRNA inh) | AlphaScreen art inactive
O=C(O)c1cccc(-n2cccc2/C=C2/NC(=O)N(c3ccc(Cl)cc3)C2=O)c1	Casp6 inh 84, NSD2 inh 141 | AlphaScreen art 2.1µM
Cc1ccc(Nc2nnc(SCC(=O)Nc3ccc(S(=O)(=O)N4CCOCC4)cc3)s2)cc1	NSD2 inh 62 (no result: MLL AF4-AF9 inh, Casp6 inh, RAD52 anneal inh, Ecoli rRNA inh) | AlphaScreen art inactive
Cc1ccc(-n2cccc2/C=C2/C(=N)N3C(=NC2=O)SN=C3S(C)(=O)=O)cc1Cl	NSD2 inh 127 (no result: MLL AF4-AF9 inh, Casp6 inh, RAD52 anneal inh, Ecoli rRNA inh) | AlphaScreen art inactive
C[C@H](CO)N1C[C@H](C)[C@H](CN(C)S(=O)(=O)c2ccccc2)Oc2ccc(NC(=O)Cc3cn(C)c4ccccc34)cc2C1=O	none (no result: NSD2 inh)
O=C(C[C@H]1CC[C@@H]2[C@H](COC[C@@H](O)CN2Cc2ccccc2)O1)NCCc1ccccc1	none (no result: NSD2 inh)
Cc1cc(NS(=O)(=O)c2ccc(NC(=O)CSc3nnc(-c4ccncc4)n3Cc3ccco3)cc2)nc(C)n1	NSD2 inh 56 (no result: MLL AF4-AF9 inh, Casp6 inh, RAD52 anneal inh, Ecoli rRNA inh) | AlphaScreen art inactive
Cc1cc[n+](C2=C([O-])c3ccccc3C(=O)/C2=N\S(=O)(=O)c2cccs2)cc1C	none
CCN(CC)C(=O)c1cc([N+](=O)[O-])cc2c1-c1ccc([N+](=O)[O-])cc1C2=C(C#N)C#N	NSD2 inh 87 | AlphaScreen art inactive
CC(C)(C)c1cc[n+](C2=C([O-])c3ccccc3C(=O)/C2=N\S(=O)(=O)c2ccccc2)cc1	NSD2 inh 63 | AlphaScreen art inactive
COc1cc(/C=N/N2CCN(C3c4ccccc4-c4ccccc43)CC2)cc(OC)c1O	none (no result: MLL AF4-AF9 inh, Casp6 inh, RAD52 anneal inh, Ecoli rRNA inh)
Cc1ccc(Nc2nc(-c3ccc(O)c(O)c3)cs2)nc1	MLL AF4-AF9 inh 42, NSD2 inh 88 | AlphaScreen art inactive
COc1cccc(C#Cc2ccc3c(c2)[C@@H]2[C@@H](CCN2C(C)=O)[C@@H](CO)N3)c1	none (no result: MLL AF4-AF9 inh, Casp6 inh, NSD2 inh, RAD52 anneal inh)
CC(C)c1ccc(NC(=O)C(c2ccc3c(c2)OCO3)N2CCCCC2)cc1 (centres undefined)	none (no result: NSD2 inh)
COc1ccc(C2CCc3cc4c(cc3C2=NOC(C)=O)OCO4)cc1OC (centres undefined)	NSD2 inh 58.2 (no result: Ecoli rRNA inh) | AlphaScreen art inactive
COCC(=O)N1C[C@H](C)[C@H](OC)CN(C)C(=O)c2ccc(NC(=O)Nc3ccccc3)cc2OC[C@H]1C	none (no result: MLL AF4-AF9 inh, Casp6 inh, NSD2 inh, RAD52 anneal inh)
CCOC(=O)Nc1ccc(=O)n(Cc2c(Cl)cccc2Cl)c1	NSD2 inh 85 (no result: MLL AF4-AF9 inh, Casp6 inh, RAD52 anneal inh, Ecoli rRNA inh) | AlphaScreen art inactive
Cc1cccc(-c2n[nH]c(=S)n2/N=C/C=C/c2ccco2)c1	none
COc1cc(/C=N/n2c(C)nnc2C)cc(OC)c1OC	NSD2 inh 83 (no result: MLL AF4-AF9 inh, Casp6 inh, RAD52 anneal inh, Ecoli rRNA inh) | AlphaScreen art inactive
Cc1nn(CC(=O)Nc2nnc(C(C)C)s2)c(=O)c2ccccc12	NSD2 inh 59 | AlphaScreen art inactive
O=C(OC[C@@H]1[C@H]2c3ccccc3OC1(CO)N=C1SCc3ccccc3CN12)c1ccccc1	none (no result: NSD2 inh, Ecoli rRNA inh)
Nn1cnnc1N/N=C/c1ccc(F)cc1	MLL AF4-AF9 inh inconclusive
COC1=C(N)C(=O)c2nc(C)ccc2C1=O	Casp6 inh 56.0, NSD2 inh 189.2 | AlphaScreen art inactive
CC(=O)Nc1cc(-c2ccc(C(=O)N3CCOCC3)cc2)cn2c(-c3ccc(F)c(Cl)c3)cnc12	none
Cc1cc2nn(-c3cccc4ccccc34)nc2cc1NC(=O)c1cccs1	NSD2 inh 126 (no result: MLL AF4-AF9 inh) | AlphaScreen art inactive
COc1ccc(CN(C(=O)CN2C(=O)NC3(CCC(C)CC3)C2=O)C(C)Cc2cccs2)cc1 (centres undefined)	NSD2 inh 55 (no result: Ecoli rRNA inh) | AlphaScreen art inactive
O=S(=O)(c1ccc(-c2nnco2)cc1)N1CCCCC1	NSD2 inh 93 | AlphaScreen art inactive
COc1ccc2c3c([nH]c2c1)[C@H](CO)N(Cc1ccccc1)CC31CN(C)C1	none (no result: MLL AF4-AF9 inh, Casp6 inh, NSD2 inh)
CCCCC(=O)NC(c1ccc(N(CC)CC)cc1)c1ccc2cccnc2c1O (centres undefined)	none (no result: Ecoli rRNA inh)
NNC(=O)c1ccc(COc2ccccc2)cc1	none
O=C(Nc1cc(C(F)(F)F)ccc1N1CCCC1)C1CC(=O)N(Cc2ccccc2)C1 (centres undefined)	NSD2 inh 55.9 | AlphaScreen art inactive
O=C(NC[C@@H]1CC[C@H]2[C@H](CN2S(=O)(=O)c2ccccc2)O1)NC1CCCCC1	none (no result: NSD2 inh, Ecoli rRNA inh)
O=C(NCC[C@@H]1CC[C@H](NC(=O)C2CC2)[C@H](CO)O1)Nc1ccc(C(F)(F)F)cc1	none (no result: NSD2 inh)
ClN=C1C=CC=CC1=NCl	NSD2 inh 107.6 (no result: MLL AF4-AF9 inh, Casp6 inh, RAD52 anneal inh, Ecoli rRNA inh) | AlphaScreen art inactive
COC(=O)COc1ccc(S(=O)(=O)NCC2CCCO2)cc1Cl (centres undefined)	NSD2 inh 51 (no result: MLL AF4-AF9 inh, Casp6 inh, RAD52 anneal inh, Ecoli rRNA inh) | AlphaScreen art inactive
C[C@@H]1CN([C@H](C)CO)C(=O)c2cc(C#CC3CCCCC3)cnc2O[C@@H]1CN(C)S(=O)(=O)c1cccc(F)c1	none (no result: NSD2 inh)
Cc1cccn2c(=O)c3cc(C(=O)NCCCn4ccnc4)n(C)c3nc12	NSD2 inh 118 (no result: MLL AF4-AF9 inh, Casp6 inh, RAD52 anneal inh, Ecoli rRNA inh) | AlphaScreen art inactive
CNCc1cc(Br)c(OCC(=O)Nc2ccccc2OC)c(OC)c1	NSD2 inh 73.0 | AlphaScreen art inactive
CC(C)CC(NS(=O)(=O)OCC(Cl)(Cl)Cl)c1ccccc1 (centres undefined)	none (no result: NSD2 inh)
Cc1cc(=O)n(-c2ccc3ccccc3n2)[nH]1	NSD2 inh 85.9 (no result: MLL AF4-AF9 inh, Casp6 inh, RAD52 anneal inh, Ecoli rRNA inh) | AlphaScreen art inactive
CC1CN(C(=O)/C=C/c2ccc([N+](=O)[O-])s2)CC(C)O1 (centres undefined)	none
Cc1sc2nc[nH]c(=S)c2c1-c1ccccc1	NSD2 inh 86.0 | AlphaScreen art inactive
CC(=O)n1cc(/C=N/NC(=O)c2ccc(Cl)cc2)c2ccccc21	none
N#C/C(=C\c1ccc(O)c(O)c1)C(=O)Nc1cccc2ncccc12	Casp6 inh 58, NSD2 inh 115 | AlphaScreen art 4.8µM
CC[C@@H]1CC=CC[C@H](C)Oc2ccccc2C(=O)N(C)[C@@H](C(C)C)C(=O)N1 (mixture of isomers)	none (no result: MLL AF4-AF9 inh, Casp6 inh, NSD2 inh, RAD52 anneal inh)
